The whole screen tested about 320,000 compounds, of which about 2,100 (0.66%) were called active. Inconclusive results (about 53%) are left out. Calls follow the shape of the dose curve; as a rule, active = well fitted inhibition curve with a large enough effect in the signal ratio, with a control signal flat (not every such curve was filed as active); inconclusive = small, poorly fitted or top-dose-only effect, or effect the other way, or a change in a side signal; inactive = flat fitted curve, though single readings scatter; the % refers to the signal ratio. The entries come from a sample that favours actives as a whole.
Potency is read from the fitted curve at half-maximal effect.

A short description of the experiment: qHTS Assay for Lipid Storage Modulators in Drosophila S3 Cells.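 As to cell number change: cells counted by Cell Tracker Red CMTPX staining in the red channel.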 As to lipid storage change, negative = inhibition: % is scaled to controls: 0 for no effect and ±100 for the full control effect. The note with it: BODIPY lipid droplet fluorescence, 18-24 h, cells fed with added oleic acid; cell number change: measured here: cell count max response; series mostly up to 46.1 µM; lipid storage change, negative = inhibition: at the top concentration. The gist of the method: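 Laser-scanning cytometry quantifies lipid droplet accumulation (500–530 nm total intensity; droplet/cell object ratio) in oleic acid-fed (400 uM added) Drosophila S3 cells treated with a concentration series. 20 uM Triacsin C defined 100% inhibition.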
In the case of `CCOc1ccc(N(CC(=O)NCCSCc2ccc(Cl)cc2)S(C)(=O)=O)cc1`, the Potency was 9.2 µM (active) and the cell number change was -19.8%.
As for `Cc1ccccc1NC(=O)CN1CCN(C(=O)c2ccco2)CC1`, the call was inactive and the cell number change turned out to be 25%.
Take `Cc1cc(O)ccc1NS(=O)(=O)c1ccc2c3c(cccc13)C(=O)N2`: the Potency was 0.366 µM (active) and the cell number change is -0.855%.
As to `COc1ccc(-n2ncc3c2CC(C)(C)CC3NC(=O)c2ccc(OC)o2)cc1` (stereo unspecified), the “lipid storage change, negative = inhibition” value was 1.29% (inactive) and the cell number change came out at -8.87%.
For `NC(=O)Nc1ccc(C(=O)OCC(=O)N2CCCC2=O)cc1` the same measures were 17.3% (inactive) and -27.9%.
Take `O=C(COC(=O)c1cc(Cl)ccc1Cl)NCCN1C(=O)CSC1=O`: the “lipid storage change, negative = inhibition” value was 9.78% (inactive) and the cell number change is -6.51%.
For `CCOC(=O)N1CCN(C(=O)c2ccc3c(=O)n(CCOC)c(=O)[nH]c3c2)CC1`, the “lipid storage change, negative = inhibition” value was 4.87% (inactive) and the cell number change came out at 1.58%.
For the compound `COc1cc(C2/C(=C(\O)c3ccc4c(c3)CC(C)O4)C(=O)C(=O)N2CC2CCCO2)cc(OC)c1OC` (stereo unspecified), the Potency was 1.3 µM (active) and the cell number change is -16%.
For `CC(=O)N(Cc1ccco1)C1(C(=O)NC2CCCC2)CCCCC1` the same measures were 14.6 µM (active) and 3.24%.
In the case of `S=C1NCCOCCOCCOCCN1`, the “lipid storage change, negative = inhibition” value was -10.2% (inactive) and the cell number change worked out at -10.7%.
Turning to `CCO[C@@H]1OC(C(=O)N2CCCCCCC2)=C[C@H](C2CCCCC2)[C@H]1CCCO`, the “lipid storage change, negative = inhibition” value was -29.6% (inactive) and the cell number change was determined as -14.4%.
As to `CCn1nc(NC(C)=O)c2cc3cccc(C)c3nc21`, the call was inactive.
In the case of `CCN(/C=N/S(=O)(=O)c1ccc(Cl)cc1)CC`, the “lipid storage change, negative = inhibition” value is -5.13% (inactive) and the cell number change was 6.24%.
For `O=C(NCc1ccc(F)cc1)C1CCCN1C(=O)Nc1ccc(F)cc1` (stereo unspecified) the same measures were 10.1% (inactive) and 12.2%.
For `CC(Sc1ccccc1)C(=O)N1CCN(S(=O)(=O)c2ccccc2F)CC1` (stereo unspecified) the same measures were -1.62% (inactive) and -14.5%.
For the compound `CCOC(=O)N1CCN(C(=O)C2CCN(S(=O)(=O)N3CCC4(CC3)OCCO4)CC2)CC1`, the compound was classed as inactive.
In the case of `O=C(NN1C(=O)C2C3C=CC(C4CC34)C2C1=O)c1ccc(Cl)c(Cl)c1` (stereo unspecified), the “lipid storage change, negative = inhibition” value is -0.569% (inactive) and the cell number change was found to be 1.92%.
As for `CCOC(=O)c1ccc(NC(=O)c2nc[nH]c2C(=O)N2CCc3ccccc3C2)cc1`, the compound was classed as inactive and the cell number change is 9.14%.
`CC(C)(C)c1ccc(C2(C)NC(=O)N(CC(=O)NCc3cccs3)C2=O)cc1` (stereo unspecified): the Potency is 5.17 µM (active) and the cell number change was 3.77%.
With `CCc1cc(C(=O)N2CCCC(CCC(=O)N3CCN(c4ccccn4)CC3)C2)no1` (stereo unspecified), the “lipid storage change, negative = inhibition” value was -10% (inactive) and the cell number change turned out to be -4.75%.
Take `O=C(COc1ccc2c3c(c(=O)oc2c1)CCC3)N1CCN(c2ccccc2)CC1`: the “lipid storage change, negative = inhibition” value was 74.1% (inactive) and the cell number change was 28.4%.
Regarding `O=C(N[C@@H](Cc1ccccc1)C(=O)OCc1ccccc1)c1nc[nH]c1C(=O)N[C@@H](Cc1ccccc1)C(=O)OCc1ccccc1`, the Potency is 3.26 µM (active).
In the case of `CCc1cccc(NC(=O)c2sc3nc4n(c(=O)c3c2C)CCC4)c1`, the Potency is 5.8 µM (active) and the cell number change was -22.1%.
For the compound `CCc1ccc(NS(=O)(=O)c2ccc(OC)c3ncccc23)cc1`, the “lipid storage change, negative = inhibition” value is 4.19% (inactive) and the cell number change is 5.2%.
Regarding `NC1=NCc2ccccc21`, the Potency was 18.4 µM (active) and the cell number change is -13%.
As for `COc1ccnc(Oc2cc(Cl)cc(Cl)c2)c1C#N`, the “lipid storage change, negative = inhibition” value is 10.2% (inactive) and the cell number change came to 16.7%.
In the case of `CC(C)n1c(N)c(C#N)c2ccc([N+](=O)[O-])cc2c1=O`, the “lipid storage change, negative = inhibition” value is -3.14% (inactive) and the cell number change is 17.3%.
For `CC(NC(=O)c1ccc(Br)cc1)C(=O)NC1=NCCS1` (stereo unspecified) the same measures were -5.54% [at 9.22 µM] (inactive) and 5.62%.
For `COc1cc(CC(=O)OCC(=O)NC2CCCCC2C)cc(OC)c1OC` (stereo unspecified) the same measures were 8.4% (inactive) and -2.51%.
For `Cc1ccc(S(=O)(=O)Nc2ccc3nc(N)sc3c2)cc1` the same measures were 16.5% (inactive) and -27.3%.
For the compound `CC12CCC(=O)N1C(C(=O)NNC(=O)c1ccc(Cl)cc1)CS2` (stereo unspecified), the “lipid storage change, negative = inhibition” value was -23.9% (inactive) and the cell number change is 25.5%.
On to `COc1cccc(CC(NC(C)=O)C(=O)NC2CCN(C(=O)c3ccc(Cl)cc3)CC2)c1` (stereo unspecified), for which the Potency was 3.26 µM (active) and the cell number change was found to be -13.3%.
Turning to `CCCCNC(=O)[C@]1(C)CCC[C@@]2(C)C3CC[C@@]4(C)C[C@]3(CCC21)CC4=O` (stereo partly specified), the Potency is 0.651 µM (active) and the cell number change is -24.2%.
In the case of `COc1ccc(NC(=O)CN(C)C(=O)CSCc2ccc(C)cc2)cc1`, the Potency was 10.3 µM (active) and the cell number change was -11%.
Take `O=C(O)c1ccc(-c2nc(-c3ccccc3)c(-c3cccs3)[nH]2)cc1`: the “lipid storage change, negative = inhibition” value was 13.4% (inactive) and the cell number change is 16.3%.
Regarding `CN(Cc1ccccc1)C(=O)COC(=O)c1ccccc1Nc1ccccc1`, the “lipid storage change, negative = inhibition” value was -5.27% (inactive) and the cell number change came out at -9.93%.
For `O=C(c1cccc(COc2cccc3ccccc23)c1)N1CCCC1` the same measures were 0.849% (inactive) and -5.05%.
Turning to `CC1=CC2=NC(=O)/C(=C\c3ccc(-c4ccc(Cl)cc4)o3)C(=N)N2O1`, the “lipid storage change, negative = inhibition” value is -14% (inactive) and the cell number change is 5.59%.
For `O=C(c1cc(C2CC2)nn1-c1ccccc1)N1CCN(S(=O)(=O)c2cccc(F)c2)CC1` the same measures were 17.5% (inactive) and 16.5%.
For `CN1CCS/C1=C/C=C1\SC(=S)N(CC(=O)O)C1=O` the same measures were 13.2% (inactive) and -4.93%.
For `CC1Cc2ccccc2C(CCc2ccccc2)=N1` (stereo unspecified) the same measures were -0.249% (inactive) and -1.48%.
As for `CCCCn1c(CN2CCN(c3cccc(Cl)c3)CC2)nc2c1c(=O)n(C)c(=O)n2C`, the outcome was inactive.
For the compound `O=C(c1cccc([N+](=O)[O-])c1)N(c1ccccn1)c1ccccn1`, the “lipid storage change, negative = inhibition” value was -6.93% (inactive) and the cell number change is 2.68%.
With `COc1ccc(/C=C2/SC(=O)N(CCNC(=O)C3COc4ccccc4O3)C2=O)cc1` (stereo unspecified), the outcome was inactive and the cell number change was -11.7%.
As for `COc1ccccc1OCC(=O)Nc1ccc(N2CCOCC2)cc1N1CCOCC1`, the “lipid storage change, negative = inhibition” value is -21.3% (inactive) and the cell number change is 2.71%.

The values above are taken from PubChem BioAssay AID2685 (National Center for Advancing Translational Sciences (NCATS), 2010).
